S2 tox – Viability Counterscreen for Primary qHTS for Inhibitors of ATXN expression | 400,000 tested, 0.49% active | S2 cells (HEK-293 line with an ATXN2-luciferase reporter) viability, CellTiter-Fluor protease fluorescence, 24 h | Potency, µM (doses to about 56.7 µM), actives largely listed as cytotoxic; further: nearly all actives have a fitted effect of over 40% in size
TGFb SMAD3 inh – qHTS for Inhibitors of TGF-b; HepG2 CAGA-GFP TGF-b/SMAD3 reporter, GFP fluorescence, 18 h; TGF-beta stimulated, 500 pg/mL final; 410,000 tested, 1.2% active; Potency, µM (doses to about 46.1 µM), for the others: at the top dose activity, negative = inhibition, hits mostly inhibitors; further: on the % scale 0 is the no-effect control and ±100 the full control effect; nearly all actives have a fitted effect of over 65% in size
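HEPG2 CAGA-GFP cells (1000/well, DMEM with 1% FBS) were pre-incubated 2 h at 37 degrees C, given compound by pin tool, then stimulated with TGF-beta at 500 pg/mL final for 18 h before per-cell GFP fluorescence imaging.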
HepG2 viability – qHTS for Inhibitors of TGF-b: Cytotox Counterscreen. Potency, µM (highest dose often 46.1 µM), without a hit: top-dose activity change, negative = cytotoxicity, usual class: cytotoxic. HepG2 CAGA-GFP viability, ATP luminescence, 18 h. 410,000 tested, 0.76% active
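HepG2 CAGA-GFP cells (1000/well, DMEM with 1% FBS) received compound, then TGF-beta at 500 pg/mL final, and were incubated 18 hours at 37 degrees C. Viability was read by CellTiter-Glo luminescence. Media-only wells were set as complete cell-killing and DMSO as no toxicity.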
KB-3-1 cytotox – qHTS assay for MDR1-selective chemotherapeutics: Primary screen using the parental adenocarcinoma cell KB-3-1; KB-3-1 viability, CellTiter-Glo ATP luminescence, 72 h; AID 1347075, 2019; Potency, µM (series often up to 46.1 µM), most hits filed as cytotoxic; 400,000 tested, 1.4% active; further: on the % scale 0 is the no-effect control and ±100 the full control effect; nearly all actives have a fitted effect of over 60% in size
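KB-3-1 parental drug-naive adenocarcinoma cells in DMEM/10% FBS, incubated 72 h at 37 C with pin-transferred compounds across a concentration series. Viability by CellTiter-Glo luminescence; concentration-response curves fitted after normalization.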
KB-V1 MDR tox – qHTS assay for MDR1-selective chemotherapeutics: Primary screen using the drug-selected MDR subline cells KB-V1 | KB-V1 MDR cells viability, CellTiter-Glo, 72 h | Potency, µM (titrated, usually from 46.1 µM), hits mostly cytotoxic | 400,000 tested, 3.4% active | AID 1347076, 2019; further: on the % scale 0 is the no-effect control and ±100 the full control effect; nearly all actives have a fitted effect of over 60% in size
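Cytotoxicity toward P-gp-expressing KB-V1 cells was determined as loss of CellTiter-Glo luminescence after 72 h at 37 degrees C. Compounds were tested in quantitative HTS format across a concentration range, with curves fitted to normalized data.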
ATXN2 expr inh – Primary qHTS for Inhibitors of ATXN expression; AID 1745845, 2022; Potency, µM (top dose mostly 57 µM), for the others: top-dose activity change, negative = inhibition, usual class: inhibitors; 360,000 tested, 0.72% active; HEK-293 ATXN2-luciferase reporter, luminescence, 24 h; further: on the % scale 0 is the no-effect control and ±100 the full control effect; nearly all actives have a fitted effect of over 55% in size
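ATXN2-luciferase reporter cells (luciferase flanked by upstream and downstream ATXN2 gene portions) were treated 24 h at 37 °C with compounds at up to 57 uM. SteadyGlo luminescence gave expression; GF-AFC fluorescence gave viability.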
* hit, by the source's call; i = inactive; ? = inconclusive; / = no result given; ! = not active in a repeat. Hits are enriched below; roughly 5.9% of the tested compounds scored in any of these assays. The call rests on the fitted dose curve; in most records, active means well fitted curve in the direction sought with a large enough effect; inconclusive means small, poorly fitted or top-dose-only effect, or another doubt; inactive means no such curve, though single readings can be large; an effect the other way counts as inactive or inconclusive. Potency means the concentration at half of the fitted maximal effect.

SMILES | S2 tox | TGFb SMAD3 inh | HepG2 viability | KB-3-1 cytotox | KB-V1 MDR tox | ATXN2 expr inh
Cc1cc2c(=O)c(C(=O)c3ccncc3)cn(CC(=O)Nc3cccc(C)c3C)c2cc1C | / | 1% | -10% | / | / | /
COc1cc(C(CC(=O)NCc2ccccc2Cl)N2Cc3ccccc3C2=O)cc(OC)c1OC (stereo not given) | i | 4% | 2% | i | ? | 6%
O=C(Nc1nc2c(s1)CN(Cc1ccccc1)CC2)c1cccc(S(=O)(=O)N2CCc3ccccc32)c1 | i | 17% | -19% | ? | 6.5µM* | -5%
Cc1snc(S(=O)(=O)/C(C#N)=N/Nc2ccc(C(F)(F)F)cc2)c1C#N | i | 10µM* | -32% | ? | i | -9%
COc1cc2c(c(OC)c1OC)-c1ccc(SC)c(=O)cc1C(NC(=O)C(F)(F)F)CC2 (stereo not given) | i | 0% | 3% | 0.052µM* | 0.13µM* | 16%
Cc1ccccc1NC(=O)c1oc(=O)c2ccccc2c1-c1ccccc1 | i | -17% | -23% | i | i | -9%
Cc1cccc2nc(Cn3c(=O)n(-c4ccc(Cl)cc4)c(=O)c4c5c(sc43)CCC5)cc(=O)n12 | i | -32% | 0% | i | ? | 12%
CC1CCN(S(=O)(=O)c2cc(C(=O)N3CCN(c4cccc(Cl)c4)CC3)n(C)c2)CC1 | i | ? | -8% | 16µM* | i | -4%
CNc1ccc(C(=O)c2ccccc2C(=O)O)cc1[N+](=O)[O-] | i | -5% | -5% | i | i | /
COc1cccc(NC(=O)CN(C)C(=O)c2ccc(NC3CC3)c([N+](=O)[O-])c2)c1 | i | -2% | -13% | i | 7.3µM* | -2%
COc1cccc(-c2cc(C(=O)Nc3cccnc3)c3ccccc3n2)c1 | ? | -8% | -17% | i | ? | -23%
O=[N+]([O-])c1ccc(Sc2cccc3cccnc23)cc1 | i | -7% | -15% | i | ? | 51%
C#C[C@]1(O)CC[C@H]2[C@@H]3CCC4=C(CCC(=O)C4)[C@H]3CC[C@@]21C | i | -17% | -11% | ? | 15µM* | 4%
O=C(N/N=C/c1ccc([N+](=O)[O-])o1)c1cc2ccccc2o1 | / | 6.3µM* | -127% | ? | ? | /
Cc1nc2ccn(Cc3cccs3)c(=O)c2cc1C(=O)NCc1ccccc1 | / | -44% | -27% | / | / | /
Cc1cc(C)c(C)c(OCCOCCNCc2ccccc2)c1 | i | ? | -51% | i | 15µM* | -24%
Cc1ccccc1OCC(=O)N/N=C/c1ccncc1 | i | 8% | 2% | i | i | 0%
COc1ccccc1NC(=O)c1nnn(-c2ccc(F)cc2)c1C | ? | 1% | 3% | i | i | 10%
CCOCCCNC(=O)c1cc(Sc2ccc(F)cc2)nc2ccccc12 | i | -7% | -9% | i | 21µM* | 1%
C=CCc1c(C)nc(SC)nc1Nc1ccc(C(=O)O)cc1 | i | 19% | -21% | ? | 21µM* | -1%
CC(C)C(NC(=O)c1ccccn1)c1nnc2n1CCN(Cc1ccc3ccccc3c1)CC2 (stereo not given) | i | / | / | / | / | /
COc1ccc(C)cc1NC(=O)CCn1nc(C)cc1C | i | 0% | 9% | i | i | 10%
O=C(Nc1ccc(Oc2ccccc2)cc1)C1CCCN(c2ncccn2)C1 (stereo not given) | i | 7% | 1% | i | 5.8µM* | -6%
CC(=O)c1cccc(NC(=O)c2cccc3c(-c4cccc(C(N)=O)c4)coc23)c1 | ? | -5% | -5% | ? | i | 32µM*
CN(C)c1ccccc1C(=O)c1ccccc1N(C)C | i | -3% | -9% | 4.6µM* | ? | 22%
SMILES | S2 tox | TGFb SMAD3 inh | HepG2 viability | KB-3-1 cytotox | KB-V1 MDR tox | ATXN2 expr inh
N#Cc1cccc(NC(=O)C2CCN(S(=O)(=O)c3ccc4c(c3)CCCN4C(=O)C3CCC3)CC2)c1 | ? | -22% | -19% | ? | ? | -14%
CCOc1cc2c(c3c1C(c1ccccc1)N(S(=O)(=O)c1ccc(C)cc1)C3)C(=O)C=CC2=O (stereo not given) | 6.3µM* | ? | 8.9µM* | ? | ? | ?
Cc1ccc(C2CC2c2n[nH]c(=S)n2-c2ccc(Cl)cc2)cc1 (stereo not given) | i | ? | -27% | ? | 16µM* | -9%
CCOc1ccc(C2=C(C=C(C#N)C#N)C(c3ccccc3)c3ccccc3O2)cc1 (stereo not given) | ? | -42% | -21% | i | ? | -18%
Cc1ccc(P(=O)(c2ccc(C)cc2)[C@@H](NC(c2ccccc2)c2ccccc2)c2ccccc2)cc1 | ? | / | / | ? | 21µM* | ?
COc1cc(NC(=O)c2ccc([N+](=O)[O-])o2)ccc1NC(=O)c1ccco1 | i | 1.1µM* | 4% | ? | i | /
COc1ccccc1NC(=O)CSc1nncn1-c1ccccc1 | i | 23% | 0% | i | i | /
CCCCN(C(=O)c1ccc(Cl)cc1)C1CC2CCC(C1)N2C (stereo not given) | i | 10% | -16% | i | i | -6%
N#C/C(=C(/O)c1ccc(Br)s1)c1nc2ccccc2[nH]1 | i | 1% | -6% | 6.5µM* | ? | -1%
O=C1c2ccccc2C(=O)N1c1nc(-c2ccc(Cl)cc2)cs1 | / | -15% | -14% | i | i | /
Cc1ccc(-c2nnc(SCC(=O)Nc3ccccc3F)o2)cc1 | i | 1% | -65% | 5.2µM* | 8.2µM* | -80%
Cc1sc(NC(=O)c2ccco2)c(C(c2cccnc2)N2CCC(C)CC2)c1C (stereo not given) | ? | ? | -9% | 18µM* | ? | ?
COc1ccc(-c2ccc3[nH]c4c(c3c2)CCN2C(=O)[C@@H]([C@H](C)O)[C@@H](N(C)C(=O)Nc3cc(Cl)cc(Cl)c3)C[C@@H]42)cc1 | i | ? | -41% | ? | i | ?
CCCCNS(=O)(=O)c1ccc(S(=O)(=O)N2CCC3(CC2)OCCO3)cc1 | i | -20% | -29% | i | 16µM* | -1%
COC(=O)[C@]12CCCCC=C1N(Cc1ccccc1)C(=O)[C@H](CC(=O)NCCC(C)C)C2 | i | / | / | i | ? | 17%
O=C(O)c1ccc(NC2=C/C(=N/S(=O)(=O)c3cccs3)c3ccccc3C2=O)cc1 | / | 14µM* | -108% | ? | ? | /
O=C(O)c1ccc2nc(-c3ccccc3)sc2c1 | i | -3% | -1% | i | i | 8.9µM*
